Sampled rows, rich in hits. Any-hit rate of the full collection: about 22%.
CYP2C19 activ: human CYP2C19 activators, primary screen, biochemical, luminescence; Cytochrome P450 2C19 (Homo sapiens), P33261; recombinant CYP2C19, luciferin-H EGE luminescence; hits give high values; 0 = fully inhibited enzyme, 1 = untreated enzyme; activation factor at 5 µM; 96,000 tested, under 10 active;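 active means activation factor of at least 2 at 5 µM in the primary screen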
F-actin modifier: modifiers of F-actin cytoskeleton organization, primary screen, imaging, HUVEC, phalloidin staining, high-content imaging. AID 836, 2007. actives 0.18% (n = 91,000). inhibition, % at 2 µM. HUVEC TNFa F-actin phalloidin imaging;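 active means inhibition above the batch mean plus 3 SD and confirmed as a hit by visual image inspection, cut at about 30% in these data, passing the limit was not always enough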
CYP2C9 activ: human CYP2C9 activators, primary screen, biochemical, luminescence | actives 1.4% (n = 96,000) | recombinant CYP2C9, luciferin-H conversion; hits give high values; factor 1 = untreated enzyme, 0 = blocked | Cytochrome P450 2C9 (Homo sapiens), P11712 | AID 1024, 2008 | activation factor at 5 µM;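 active means activation factor of 2 or more for CYP2C9 at a 5 µM dose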
Target sequence (P11712 whole entry, looked up): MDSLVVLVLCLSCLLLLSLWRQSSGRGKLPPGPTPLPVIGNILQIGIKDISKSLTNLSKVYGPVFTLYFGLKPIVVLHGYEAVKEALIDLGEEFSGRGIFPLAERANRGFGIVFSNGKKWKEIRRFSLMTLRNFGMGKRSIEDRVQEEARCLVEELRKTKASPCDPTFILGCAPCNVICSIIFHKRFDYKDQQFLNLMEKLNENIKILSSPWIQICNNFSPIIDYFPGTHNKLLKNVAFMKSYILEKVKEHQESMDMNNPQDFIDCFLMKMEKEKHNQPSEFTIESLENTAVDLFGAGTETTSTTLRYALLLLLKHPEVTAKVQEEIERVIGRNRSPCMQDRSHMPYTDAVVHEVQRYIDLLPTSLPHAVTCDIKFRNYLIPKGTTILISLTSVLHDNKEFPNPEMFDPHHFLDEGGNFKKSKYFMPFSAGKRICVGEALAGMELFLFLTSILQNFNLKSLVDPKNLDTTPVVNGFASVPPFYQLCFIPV
CYP2C19 inh: blockers of cytochrome P450 2C19 activity – biochemical, luminescence, ADME assay, primary screen | P33261 | CYP2C19 Supersomes, luciferin-H EGE luminescence, 30 min | actives 21% (n = 96,000) | inhibition, % at 5 µM;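 active means CYP2C19 inhibition above a set limit at 5 µM in the primary screen, cut at about 50% in these data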
E-sel TNF inh: E-selectin induction blockers in HUVEC – imaging, immunofluorescence, high content, primary screen | HUVEC TNFa-induced E-selectin immunofluorescence | inhibition, % at 2 µM | actives 0.71% (n = 120,000);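 active means inhibition above the batch mean plus 3 SD, and confirmed as a hit on visual image review, cut at about 43% in these data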
CYP2C9 inhib: blockers of cytochrome P450 2C9 activity – biochemical, luminescence, ADME assay, primary screen. P11712. CYP2C9 Supersomes, luciferin-H conversion. inhibition, % at 5 µM. actives 20% (n = 96,000). AID 777, 2007;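 active means blocking of liver enzyme CYP2C9 beyond about 50% at 5 µM, limit read from the data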
Of the large screens only hits and unclear results are named; the others gave an inactive call.

CC(C)OC(=O)Nc1ccc(Oc2c(F)c(F)c(F)c(F)c2F)cc1	none (no result: F-actin modifier)
O=C(c1cnn2c(C(F)(F)F)cc(-c3ccco3)nc12)N1CCc2ccccc2C1	CYP2C19 inh 59, CYP2C9 inhib 76
CCc1ccc(OC)c(S(=O)(=O)Nc2ccccc2C)c1	CYP2C9 inhib 73
CCCCn1c(NCc2ccccc2O)nc2ccccc21	none (no result: E-sel TNF inh)
COC(=O)c1cccc(NC(=O)CN(c2ccc3c(c2)OCO3)S(C)(=O)=O)c1C	CYP2C19 inh 90.1, CYP2C9 inhib 70.8
CSc1nc(C)c(Cl)c(C)c1C#N	none (no result: F-actin modifier, E-sel TNF inh)
O=C(CNC(=O)c1cnccn1)Nc1ccc(F)c(F)c1F	none (no result: E-sel TNF inh)
CCCN(CCC)c1nc2ccccc2nc1C(C#N)C(=O)OC(C)COC (stereo not given)	none (no result: CYP2C19 activ, CYP2C9 activ, CYP2C19 inh, CYP2C9 inhib)
CCOC(=O)N1CCN(C(=O)C2CCN(S(=O)(=O)c3cc(Cl)ccc3Cl)CC2)CC1	CYP2C9 activ 2.4, CYP2C19 inh 51
CS(=O)(=O)N(CC(=O)Nc1ccc2c(c1)OCCO2)Cc1ccc(Cl)cc1	none
CC(=O)Nc1ccc(-c2nnc(SCC(=O)Nc3ccc4c(c3)oc3ccccc34)n2C)cc1	CYP2C9 inhib 69
CCOC(=O)c1oc2cc(O)ccc2c(=O)c1-c1ccc(OC)cc1	none
O=C(O)CC1=C(c2ccc(F)cc2)CCC1=O	none (no result: CYP2C19 activ, F-actin modifier, CYP2C9 activ, CYP2C19 inh, CYP2C9 inhib)
Cc1ccc(C(C(=O)NC2CCCC2)N(C(=O)CCC(=O)Nc2cc(C)on2)c2ccccc2)cc1 (stereo not given)	none (no result: CYP2C19 activ, CYP2C9 activ, CYP2C19 inh, CYP2C9 inhib)
COc1ccc(CNC(=O)/C=C/c2ccco2)cc1OC	none (no result: CYP2C19 activ, F-actin modifier, CYP2C9 activ, CYP2C19 inh, CYP2C9 inhib)
O=c1ccnc(SCc2ccccc2Cl)[nH]1	CYP2C9 inhib 60.5
COc1ccccc1Nc1nc(N)nc(CSc2ncccn2)n1	none
CCOC(=O)C1CCCN(c2cc(=O)n(-c3ccccc3Cl)c(=O)[nH]2)C1 (stereo not given)	none (no result: F-actin modifier)
COc1ccccc1-n1c(CNC(=O)c2ccc(S(=O)(=O)N3CCOCC3)cc2)n[nH]c1=S	none
COc1ccc(C(=O)NNC(=O)C(=O)NC(C)c2ccccc2)cc1OC (stereo not given)	none (no result: CYP2C19 activ, F-actin modifier, CYP2C9 activ, CYP2C19 inh, CYP2C9 inhib)
FC(F)(F)c1cnc(NNC(=S)Nc2cccnc2)c(Cl)c1	none (no result: CYP2C19 activ, F-actin modifier, CYP2C9 activ, CYP2C19 inh, CYP2C9 inhib)
Cc1ccc(C2C3=C(CC(C)(C)CC3=O)N(CCN3CCOCC3)C3=C2C(=O)CC(C)(C)C3)cc1	none (no result: E-sel TNF inh)
COC(=O)c1ccc(CSc2nc(-c3ccccc3)cs2)o1	CYP2C9 inhib 56 (no result: F-actin modifier)
Cc1ccc(C(C(=O)NC(C)(C)C)N(Cc2ccco2)C(=O)Cn2nnc(-c3cccs3)n2)cc1 (stereo not given)	none (no result: CYP2C19 activ, CYP2C9 activ, CYP2C19 inh, CYP2C9 inhib)
Cc1ccc(CNC(=O)C(Cc2ccccc2)NS(=O)(=O)c2cccs2)cc1 (stereo not given)	CYP2C19 inh 61
CCc1cc2c(NCc3ccco3)ncnc2s1	CYP2C19 inh 50.0 (no result: E-sel TNF inh)
CO/N=C/NC(=O)c1c(OC)ccnc1Oc1cccc(C(F)(F)F)c1	CYP2C19 inh 58
CCOc1ccc(C2=NNC(c3cccs3)=Nc3ccc(OC)cc32)cc1OCC	none (no result: CYP2C19 activ, CYP2C9 activ, CYP2C19 inh, CYP2C9 inhib)
O=C(CSc1nnc(-c2cccs2)o1)OC1CCCCC1	none (no result: F-actin modifier, E-sel TNF inh)
Cn1c(=O)c2c(nc(NCc3cccnc3)n2Cc2cccc(C(F)(F)F)c2)n(C)c1=O	CYP2C19 inh 53.1, CYP2C9 inhib 69.3
N#CC(c1ccc(Cl)cc1)c1ccc2c(C(F)(F)F)cc(C(F)(F)F)nc2n1 (stereo not given)	CYP2C19 inh 77, CYP2C9 inhib 76
Cn1c(Cl)c(/C=N/OC(=O)c2cccc(Cl)c2)c2ccccc21	none (no result: E-sel TNF inh)
Cc1ccc2c(CSc3nc4ccccc4c(=O)n3CCCO)cc(=O)oc2c1C	CYP2C19 inh 67.5, CYP2C9 inhib 96.2
COc1ccc([N+](=O)[O-])cc1NC(=O)C1(c2ccccc2)CCOCC1	none (no result: CYP2C19 activ, F-actin modifier, CYP2C9 activ, CYP2C19 inh, CYP2C9 inhib)
O=C(CSCC(=O)N1CCCCC1)Nc1nc(-c2cccs2)cs1	none
O=C(NCc1n[nH]c(=S)n1Cc1ccccc1)c1ccc(Cl)cc1Cl	none (no result: CYP2C19 activ, F-actin modifier, CYP2C9 activ, CYP2C19 inh, CYP2C9 inhib)
COc1ccc(C(=O)OCC(=O)Nc2ccc(F)c(F)c2)cc1OC	CYP2C19 inh 58.3
Cc1ccc(-c2noc(CCC(=O)NCCCN3CCN(c4ccc(F)cc4)CC3)n2)cc1	CYP2C19 inh 57, CYP2C9 inhib 70
Cc1cccc(NS(=O)(=O)c2ccc(C3CCCCC3)cc2)n1	none
O=C(Cc1ccc(-n2cccc2)cc1)N1CCc2ccccc21	CYP2C19 inh 59 (no result: E-sel TNF inh)
COc1ccc(NC(=O)CSc2nnc(Cc3cccn3C)n2-c2ccc(F)cc2)cc1	none (no result: E-sel TNF inh)
CC(NC(=O)CSc1nc2ccccc2n1CCC#N)c1ccc(F)cc1 (stereo not given)	CYP2C19 inh 94, CYP2C9 inhib 55
CCOc1cc(C)nc(N2CCN(C3CCCCC3)CC2)n1	CYP2C19 inh 62
COc1ccccc1CNC(=O)CCN1C(=O)COc2ccccc21	CYP2C19 inh 50.0 (no result: E-sel TNF inh)
COc1ccc(Cn2c(-c3ccc(C)cc3)nc3c(c(=O)c4ccccc4n3C)c2=O)cc1	none (no result: CYP2C19 activ, F-actin modifier, CYP2C9 activ, CYP2C19 inh, CYP2C9 inhib)
CCN(CC(=O)NC1CCS(=O)(=O)C1)C(=O)COc1ccccc1-c1ccccc1 (stereo not given)	none (no result: CYP2C19 activ, F-actin modifier, CYP2C9 activ, CYP2C19 inh, CYP2C9 inhib)
OCCN(Cc1ccccc1)Cc1ccc(F)c(F)c1	CYP2C19 inh 84 (no result: E-sel TNF inh)
CC1CCCCN1C(=O)c1ccc(C(=O)N2CCCCC2C)cc1 (stereo not given)	none (no result: E-sel TNF inh)
CCCCc1nc(N2CCOCC2)c(C#N)c2c1COC(C)(C)C2	CYP2C19 inh 87, CYP2C9 inhib 73
COc1cc(SC)ccc1C(=O)N1CCN(c2ccccc2)CC1	none (no result: CYP2C19 activ, F-actin modifier, CYP2C9 activ, CYP2C19 inh, CYP2C9 inhib)
COc1ccc(CCC(=O)NC2=NCCS2)cc1OC	CYP2C19 inh 61.4 (no result: F-actin modifier)
C=CCNCC#CCOc1ccc(OC)cc1	CYP2C19 inh 76
CC1(C)Cc2c(sc3nc(-c4ccccc4Cl)n(N)c(=O)c23)CO1	none (no result: F-actin modifier)
Cc1ccc(CSC2=Nc3sccc3C3=NC(=O)CN23)cc1	CYP2C19 inh 66
Cc1cc(C)n(C(=O)CCCCCCCCC(=O)n2nc(C)cc2C)n1	CYP2C19 inh 71, CYP2C9 inhib 58
CCCCCC(=O)N1CCCC(c2nc(-c3ccc(OC)cc3)no2)C1 (stereo not given)	CYP2C19 inh 64, CYP2C9 inhib 67
Cc1ccc(C(=O)OCc2cn3ccccc3n2)cc1	CYP2C19 inh 83, CYP2C9 inhib 59 (no result: F-actin modifier)
O=C(N=C1SCC(=O)N1c1ccccc1Cl)c1ccccc1	none (no result: CYP2C19 activ, F-actin modifier, CYP2C9 activ, CYP2C19 inh, CYP2C9 inhib)
CCOc1ccc(N2CC(C(=O)Nc3ccccc3F)CC2=O)cc1 (stereo not given)	CYP2C9 inhib 68
O=S(=O)(NCc1ccccc1)c1cccc2cccnc12	CYP2C19 inh 78.9, CYP2C9 inhib 77.8
O=C(c1ccc(S(=O)(=O)N2CCCCC2)cc1)N1CCN=C1SCc1cccnc1	none

Assay outcomes (PubChem)
